Sampled rows, rich in hits. Any-hit rate of the full collection: about 4.1%.
hgDAF-12 ag = hgDAF-12 agonism, primary luciferase screen. AID 687014. 1.8% of 370,000 active. activation, % at 6.8 µM. HEK293 GAL4-hgDAF12 UAS-luciferase reporter, agonist luminescence; normalized to butyrate control;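 active = activation above a cutoff set at the mean of all screened compounds plus 3 SD, cut at about 10% in these data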;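 also: 0% = DMSO wells and 100% = sodium butyrate wells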
hcDAF12 agonist = H. contortus DAF-12 activation, primary screen | HEK293 hcDAF-12 lit1-tk-luc reporter, luminescence; 0% DMSO, 100% Δ7-dafachronic acid | activation, % at 6.8 µM | 1.4% of 370,000 active | AID 652067;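 active = activation above the mean of all tested compounds plus 3 SD, cut at about 5.5% in these data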;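 also: 100% = response to 3 µM Δ7-dafachronic acid high control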
DAX1 inh-1 = inhibits human nuclear receptor DAX1; P51843; HEK293 Gal4-DAX1 luciferase reporter, luminescence; inhibition, % at 6.75 µM; 0.99% of 340,000 active; AID 504766;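 active = inhibition above the mean over all tested compounds plus 3 SD, cut at about 4.2% in these data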;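 also: 0% = DAX1-transfected cells with DMSO and 100% = empty-vector control cells with DMSO; inhibition shows as a rise in luminescence from relieved DAX1 repression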
ssDAF12 agonist = S. stercoralis DAF-12 activation, primary screen | AID 652126 | HEK293 ssDAF-12/GRIP1 lit1-tk-luc reporter, luminescence; % of 3 µM dafachronic acid response | 1% of 370,000 active | activation, % at 6.8 µM;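 active = activation above the mean over all tested compounds plus 3 SD, cut at about 0.9% in these data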;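 also: 0% = DMSO-only wells and 100% = 3 µM delta7-dafachronic acid wells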
DAX1 inh-2 = DAX1 (NR0B1) inhibition, primary screen; inhibition, % at 6.8 µM; 1.1% of 370,000 active; HEK293T StAR-luciferase reporter, SF-1/DAX-1 repression relief;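 active = inhibition above the mean over all tested compounds plus 3 SD, cut at about 3.6% in these data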;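 also: 0% = DAX-1 cells with DMSO and 100% = cells lacking DAX-1 with DMSO; higher inhibition means more luminescence from relief of DAX-1 repression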
LXR ag = LXR-beta agonism as hcDAF-12 counter-screen. shares compounds with hcDAF12 agonist. HEK293 Gal4-LXR tk-luc reporter, luminescence, 24 h; normalized: DMSO 0%, positive control 100%. activation, % at 6.8 µM. 3,400 tested, under 10 active;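 active = mean percent activation of the reporter above a cutoff set as the average over tested compounds plus their standard deviation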
Target sequence (P55055 whole entry, looked up, the tested form may be a part): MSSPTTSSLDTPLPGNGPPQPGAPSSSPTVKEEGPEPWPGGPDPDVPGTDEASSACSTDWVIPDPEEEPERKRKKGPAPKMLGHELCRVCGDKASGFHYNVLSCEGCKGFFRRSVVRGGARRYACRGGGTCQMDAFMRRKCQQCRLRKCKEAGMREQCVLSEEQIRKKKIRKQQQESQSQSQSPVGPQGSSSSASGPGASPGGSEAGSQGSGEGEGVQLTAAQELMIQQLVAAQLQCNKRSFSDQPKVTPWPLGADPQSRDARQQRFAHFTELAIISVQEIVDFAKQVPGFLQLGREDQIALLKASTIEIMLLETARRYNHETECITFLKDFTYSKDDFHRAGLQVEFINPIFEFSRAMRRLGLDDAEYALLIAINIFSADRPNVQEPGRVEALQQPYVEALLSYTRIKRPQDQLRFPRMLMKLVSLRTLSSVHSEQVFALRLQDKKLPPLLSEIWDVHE
hcDAF12 ag = confirmation of H. contortus DAF-12 agonists | activation, % at 6.8 µM | 61% of 3,400 active | shares compounds with hcDAF12 agonist | HEK293 hcDAF-12 lit1-tk-luc reporter, luminescence; % of Δ7-dafachronic acid response;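 active = mean activation across triplicate tests above the threshold derived from the earlier primary screen, cut at about 5.5% in these data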;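 also: 0% = DMSO only wells and 100% = 3 µM Δ7-dafachronic acid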
The depositor's hits bear a star.

Cc1nc2ccccc2nc1SCC(=O)c1ccccc1 was read as hgDAF-12 ag 0, hcDAF12 agonist 6.7*, DAX1 inh-1 -1, ssDAF12 agonist -1, DAX1 inh-2 -1, LXR ag 0 and hcDAF12 ag 1.
COc1ccc(NC(=O)c2cc(-c3ccco3)on2)c(OC)c1 was read as hgDAF-12 ag -1, hcDAF12 agonist 2, DAX1 inh-1 2, ssDAF12 agonist -1 and DAX1 inh-2 0.
For Cc1cccc(C(=O)N[C@H]2CC[C@@]34CCCN3C(=O)CCC[C@H]4[C@H]2C)c1 the results were hgDAF-12 ag 0, hcDAF12 agonist -2 and ssDAF12 agonist -1.
Screening CC(Sc1c[nH]c2ccccc12)C(=O)O (stereo not drawn) returned hgDAF-12 ag 1, hcDAF12 agonist 8.5*, DAX1 inh-1 1, ssDAF12 agonist 0, DAX1 inh-2 1, LXR ag 0 and hcDAF12 ag 5.
`CCCC12CN3CCN(CC(C3)/C1=N\NC(=O)Nc1ccccc1)C2` gave hgDAF-12 ag 1, hcDAF12 agonist 1, DAX1 inh-1 0, ssDAF12 agonist -1 and DAX1 inh-2 0.
CCCC(=O)Nc1nc2nc(-c3ccccc3)cc(-c3ccccc3)n2n1 was read as hgDAF-12 ag -2, hcDAF12 agonist -1, DAX1 inh-1 0, ssDAF12 agonist -1 and DAX1 inh-2 0.
Screening Cc1ccc2nc(-c3ccccn3)[nH]c2c1 returned hgDAF-12 ag 10, hcDAF12 agonist 8.7*, DAX1 inh-1 -2, ssDAF12 agonist 1, DAX1 inh-2 2, LXR ag 1 and hcDAF12 ag 5.
Screening CC1=CC(=O)C(C(C)C)=C/C1=N\OS(=O)(=O)c1ccccc1 returned hgDAF-12 ag -13, hcDAF12 agonist -4 and ssDAF12 agonist -2.
`O=C(OCC#CCSc1nnc(-c2cccc3ccccc23)o1)c1cc(F)c(F)c(F)c1` gave hgDAF-12 ag -2, hcDAF12 agonist -2 and ssDAF12 agonist -2.
`Cn1cc(Cl)c(C(=O)Nc2nccs2)n1` gave hgDAF-12 ag 6, hcDAF12 agonist -1, DAX1 inh-1 1, ssDAF12 agonist 0 and DAX1 inh-2 1.
For COc1ccccc1C(=O)Nc1nnc(-c2ccccc2)s1 the results were hgDAF-12 ag 9, hcDAF12 agonist 6.8*, DAX1 inh-1 1, ssDAF12 agonist 1.2*, DAX1 inh-2 0, LXR ag 0 and hcDAF12 ag 8.5*.
Screening Clc1ccc2nc3ccccc3cc2c1 returned hgDAF-12 ag 4, hcDAF12 agonist 3, DAX1 inh-1 0, ssDAF12 agonist 0 and DAX1 inh-2 0.
Screening CNC(=O)COc1ccc(C=O)cc1OC returned hgDAF-12 ag -1, hcDAF12 agonist 2, DAX1 inh-1 0, ssDAF12 agonist 0 and DAX1 inh-2 0.
For O=C(NC1CCCCN(Cc2cccc(Cl)c2)C1=O)c1ccccc1 (stereo not drawn) the results were hgDAF-12 ag -1, hcDAF12 agonist -1, ssDAF12 agonist -1 and DAX1 inh-2 -2.
`CCOc1[nH]n(-c2ccccc2)c(=O)c1C=Nc1ccc(C(=O)OC)cc1` gave hgDAF-12 ag 3, hcDAF12 agonist 7.6*, DAX1 inh-1 1, ssDAF12 agonist -1, DAX1 inh-2 0, LXR ag 0 and hcDAF12 ag -1.
Screening COc1ccc(OC)c(NC(=O)COC(=O)/C=C/c2ccccc2Cl)c1 returned hgDAF-12 ag 1, hcDAF12 agonist 7.1*, DAX1 inh-1 -1, ssDAF12 agonist -2, DAX1 inh-2 0, LXR ag 0 and hcDAF12 ag 0.
COc1ccc(OCc2cc(C(=O)N3CCC(OC)CC3)no2)c2ccccc12 was read as hgDAF-12 ag 9, hcDAF12 agonist 7.8*, DAX1 inh-1 3, ssDAF12 agonist 1, DAX1 inh-2 3.8*, LXR ag 0 and hcDAF12 ag 6.4*.
For O=C(NCCSCc1ccco1)Nc1ccccc1 the results were hgDAF-12 ag 2, hcDAF12 agonist 9.8*, DAX1 inh-1 0, ssDAF12 agonist -1, DAX1 inh-2 1, LXR ag 0 and hcDAF12 ag 2.
Screening CC(COc1ccc(C(F)(F)F)cc1)CN1CCC(C(O)(c2ccccc2)c2ccccc2)CC1 (stereo not drawn) returned hgDAF-12 ag 2, hcDAF12 agonist 5, ssDAF12 agonist -1 and DAX1 inh-2 -1.
CCc1noc(C)c1C(=O)Nc1nc2c(F)cc(F)cc2s1 was read as hgDAF-12 ag 2, hcDAF12 agonist 11*, DAX1 inh-1 0, ssDAF12 agonist 0, DAX1 inh-2 0, LXR ag 0 and hcDAF12 ag 4.
`O=C(COC(=O)c1ccccc1-n1cnnn1)c1ccccc1` gave hgDAF-12 ag 1, hcDAF12 agonist 3, DAX1 inh-1 1, ssDAF12 agonist -1 and DAX1 inh-2 0.
O=C(Cn1cc([N+](=O)[O-])cn1)NCc1cc2ccccc2[nH]1 was read as hgDAF-12 ag 2, hcDAF12 agonist 8.0*, DAX1 inh-1 0, ssDAF12 agonist 0, DAX1 inh-2 0, LXR ag 0 and hcDAF12 ag 4.
CCN1CCCC1CNC(=O)Cn1nc(C)n2c(cc3cc(F)ccc32)c1=O (stereo not drawn) was read as hgDAF-12 ag -1, hcDAF12 agonist 0, DAX1 inh-1 1, ssDAF12 agonist 0 and DAX1 inh-2 1.
`CN1CCN(CC(=O)Nc2nc(-c3c[nH]c4ccccc34)cs2)CC1` gave hgDAF-12 ag 4, hcDAF12 agonist 2, DAX1 inh-1 1, ssDAF12 agonist 0 and DAX1 inh-2 2.
For C=CS(=O)(=O)N[C@@H](CSSC[C@H](NS(=O)(=O)C=C)C(=O)OC)C(=O)OC the results were hgDAF-12 ag 2, hcDAF12 agonist -3, ssDAF12 agonist -2 and DAX1 inh-2 0.
O=C(Nc1ccccc1)c1cn2ccccc2n1 was read as hgDAF-12 ag 10, hcDAF12 agonist 7.0*, DAX1 inh-1 -4, ssDAF12 agonist 0, DAX1 inh-2 3, LXR ag 1 and hcDAF12 ag 5.
For O=C(NC(=S)Nc1nc2c(s1)CSc1ccccc1-2)c1ccccc1 the results were hgDAF-12 ag 5, hcDAF12 agonist 7.1*, DAX1 inh-1 1, ssDAF12 agonist 0, DAX1 inh-2 0, LXR ag 0 and hcDAF12 ag 7.6*.
Screening COc1ccc(C)c2sc(=NC(=O)c3ccccc3)n(C)c12 returned hgDAF-12 ag 3, hcDAF12 agonist 10*, DAX1 inh-1 1, ssDAF12 agonist 0, DAX1 inh-2 2, LXR ag 2 and hcDAF12 ag 13*.

Assay outcomes from PubChem.
